Consider 8 compounds from PubChem BioAssay (NCI).

SMILES strings stand for the structures. About 83,000 compounds went through this panel and 20% of them were active in at least one assay; those are over-represented in the sample as a whole.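 Assay: single dose, 48 h. Readout: percent growth (0 = no net growth; negative = cell death). Active: <10.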 Values without a mark were called inactive. Calls of active or inactive are those of the source.

Experiment in all cases: NCI-60 one-dose screen, 48 h (100 = growth as untreated, 0 = no growth, -100 = all killed)
The test system of assay [1] is NCI-H226 lung. The note with it: 10 µM.
For assay [2], the system named is HOP-62 NSCLC. The following applies: 10 µM.
Assay [3] deals with NCI-H460 lung. The following applies: 10 µM.
The test system of assay [4] is A549/ATCC NSCLC. The note with it: 10 µM.
The subject of assay [5] is COLO 205 colon. The note with it: 10 µM.
Assay [6] concerns DU-145 prostate. The following applies: 10 µM.
In assay [7] the test system is K-562 leukemia. The following applies: 10 µM.
Assay [8] deals with SF-539 CNS. The following applies: 10 µM.
Assay [9] relates to M14 melanoma. The note with it: 10 µM.
In assay [10] the test system is HCT-15 colon. The note with it: 10 µM.
The test system of assay [11] is HT29 colon. The following applies: 10 µM.
The test system of assay [12] is SNB-75 CNS. The note with it: 10 µM.
For assay [13], the system named is SNB-19 CNS. The note with it: 10 µM.
In assay [14] the test system is U251 CNS. The following applies: 10 µM.
For assay [15], the system named is PC-3 prostate. The following applies: 10 µM.
The test system of assay [16] is LOX IMVI melanoma. The note with it: 10 µM.
The test system of assay [17] is MOLT-4 leukemia. The note with it: 10 µM.
Assay [18] relates to RPMI-8226 leukemia. The note with it: 10 µM.
In assay [19] the test system is SK-OV-3 ovarian. The following applies: 10 µM.
Assay [20] concerns MDA-MB-468 breast. The following applies: 10 µM unless noted.

As to `COc1ccc(Cc2nn(CC(=O)N/N=C/c3ccc([N+](=O)[O-])cc3)c(=O)c3c(C)noc23)cc1`, the growth in assay [1] was 70.6%; in assay [2], 39.6%; in assay [3], 16.6%; in [4], 22.5%; in assay [5], 82.9%; in [6] it was 88.4%. Also, the growth in [7] is 88.4%; in assay [8] it was 34%; in assay [9] it was 70.1%; in [10], 83.7%; in assay [11] it was 96.2%; in assay [12], 99.8%. Besides, the growth was 59.6% in assay [13]; 24.4% in assay [14]; 69.8% in assay [15]; 26.4% in [16]; 90.2% in assay [17]; 81.5% in [18]. In addition, the growth in assay [19] was 103%; in assay [20] it was 53.1%.

On to `C#C[C@]1(O)CC[C@H]2[C@@H]3CC=C4c5sc(Nc6cc(C)cc(C)n6)nc5CC[C@]4(C)[C@H]3CC[C@@]21C`, for which the growth in [1] is 13.8%; in assay [2] it was 6.05% (active); in assay [3], -34.3% (active); in [4], 9.23% (active); in assay [5], -95.5% (active); in [6] it was 12.9%. Further, the growth was 4.71% (active) in assay [7]; -66% (active) in [8]; -42.1% (active) in [9]; -69.5% (active) in [10]; -74.2% (active) in [11]; 33.9% in assay [12]. Further, the growth in [13] is -39.1% (active); in [14], -58.9% (active); in assay [15], -4.36% (active); in assay [16], -96% (active); in assay [17] it was 1.29% (active); in assay [18] it was -16% (active). Besides, the values for the growth in assay [19] and in assay [20] were -62.4% (active) and -39.3% (active), respectively.

On to `O=C(c1ccc(F)cc1)C(c1c[nH]c2ccccc12)c1c[nH]c2ccccc12`, for which the growth was 36.5% in assay [1]; 91.5% in assay [2]; 33.9% in assay [3]; 91.7% in [4]; 97.7% in assay [5]; 33.5% in [6]. Also, the growth is 5.35% (active) in assay [7]; 88% in assay [8]; 74.7% in assay [9]; 7.29% (active) in assay [10]; 30.8% in assay [11]; 79.1% in assay [12]. The growth in [13] is 92.6%; in [14] it was 74.8%; in assay [15], 41%; in [16] it was -76.3% (active); in assay [17], 26.6%; in assay [18], 18.9%. Also, the growth was 99.9% in assay [19] and 23.1% in assay [20].

Turning to `Fc1ccc(/C=C/c2nc3ccccc3n3c(-c4ccc(Cl)cc4)nnc23)cc1`, the growth is 77.4% in [1]; 107% in [2]; 59.6% in assay [3]; 82% in [4]; 67.8% in assay [5]; 68% in assay [6]. The growth in [7] was 10%; in assay [8], 85.5%; in [9] it was 63.8%; in assay [10], 24%; in assay [11] it was 59.5%; in assay [12], 86.8%. Further, the growth is 86.2% in assay [13]; 73% in [14]; 72.5% in [15]; -89.2% (active) in assay [16]; 2.97% (active) in assay [17]; 53.5% in assay [18]. Further, the results for the growth in [19] and in [20] were 104% and -2.32% (active), respectively.

Turning to `Cn1cc(-c2nnc(N)nc2-c2c[nH]c3ccc(F)cc23)c2cc(Br)cnc21`, the growth in assay [1] is 89.3%; in assay [2] it was 56.8%; in assay [3], 39.7%; in assay [4] it was 66.2%; in assay [5], 72.6%; in [6], 89.4%. Besides, the growth in assay [7] is 42.8%; in [8] it was 64.5%; in assay [9], 77.4%; in assay [10], 59.8%; in assay [11], 71.6%; in assay [12], 59.1%. Further, the growth in assay [13] is 58.3%; in assay [14], 57.1%; in assay [15] it was 56.8%; in assay [16] it was 47%; in [17], 4.34% (active); in assay [18] it was 59.1%. For the same compound, the figures for the growth in [19] and in assay [20] were 98.8% and 13.8%, respectively.

As to `COc1cc2oc(-c3cccc(C(=O)Nc4ccc(Cl)cc4)c3)cc(=O)c2c(OCCNC(=O)[C@@H](N)CO)c1OC`, the growth in [1] was 95.1%; in assay [2] it was 87.6%; in assay [3], 40.2%; in [4], 102%; in assay [5], 40.9%; in assay [6] it was 77%. The growth is -53.3% (active) in [7]; 23.9% in [8]; -81.8% (active) in assay [9]; 83% in assay [10]; 37.3% in assay [11]; 121% in assay [12]. The growth in assay [13] is 25%; in assay [14], -82.6% (active); in assay [15], 48.3%; in assay [16], -79.1% (active); in assay [17] it was -40.4% (active); in assay [18], -23.4% (active). Also, the growth in assay [19] is 115%.

For the compound `COc1ccc(OC)c(-n2cc(C#N)c(N)c2C(=O)c2ccc(Cl)cc2Cl)c1`, the growth in assay [1] is 51.3%; in assay [2] it was 49.3%; in [3], 32.9%; in [4], 51.9%; in assay [5] it was 32.6%; in assay [6], 65.6%. The growth was 14.1% in assay [7]; 25.6% in [8]; 23.5% in assay [9]; 21.6% in assay [10]; 4.43% (active) in assay [11]; -7.62% (active) in assay [12]. Besides, the growth in assay [13] is 45.5%; in assay [14] it was 24.6%; in assay [15] it was 37.8%; in [16], 48.2%; in assay [17], 29.8%; in [18], 39%. For the same compound, the growth in [19] was 49.7%; in assay [20], 19.8%.

For `CC1(C)CC[C@]2(C(=O)O)CC[C@]3(C)C(=CCC4[C@@]5(C)C[C@@H](O)[C@@H]6OC(c7cccc(F)c7)OC[C@@]6(C)C5CC[C@]43C)C2C1` (some centres undefined), the growth in [1] was 39.9%; in assay [2] it was 49.5%; in assay [3] it was 27.6%; in assay [4], 19.8%; in assay [5] it was 15.2%; in assay [6] it was 36.7%. In addition, the growth in assay [7] was 21.1%; in assay [8] it was 70.2%; in assay [9] it was 46%; in assay [10] it was 23%; in assay [11], 28.1%; in assay [12], 81.6%. In addition, the growth in assay [13] is 45.7%; in assay [14], 11.6%; in assay [15], 32.1%; in [16], 27.6%; in [17], 18.5%; in assay [18], 21.1%. The growth in assay [19] is 82.7%; in assay [20], 23.5%.
